Screening data deposited in PubChem by National Center for Advancing Translational Sciences (NCATS).
This excerpt belongs to a sample that is enriched for hits.
Pf Dd2 growth = Plasmodium falciparum Dd2 growth inhibition; P. falciparum Dd2 growth, SYBR Green, 72 h; Potency, µM (highest dose often 28.9 µM), for inactives: top-dose activity, negative = inhibition, actives largely listed as inhibitors; 4.3% of 120,000 active; AID 1347417; active = well fitted inhibition curve with a large enough effect;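 also: plate controls were DMSO vehicle for no effect and reference drug for full effect; nearly all actives have a fitted effect of over 65% in size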
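Readout: SYBR Green fluorescence, 485 nm excitation, 535 nm emission, after ~16 h lysis at 37C. Before that, Dd2-infected red cells (2.5% hematocrit) grew 72 h with compound, 29 uM top final concentration.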
* = called active by the depositor; i = inactive; [ ] = dose if it differs, or a comment. Potency is read from the fitted curve at half-maximal effect.

SMILES	Pf Dd2 growth
COc1ccc(OC)c(S(=O)(=O)N[C@H]2CO[C@H]3[C@@H]2OC[C@H]3OC(=O)Nc2cccc(C(F)(F)F)c2)c1	-17.7%
Cc1nc2c(-c3ccc(F)cc3)c(C)nn2c(C)c1CCC(=O)NCc1ccc(F)cc1	41.1%
COc1ccc(C(=O)N2CCC(Oc3ccccc3)C2)cc1 (stereo not drawn)	-14.3%
CCc1ccccc1NC(=O)N1CC(c2nnc(-c3ccncc3)o2)C2(CCOCC2)C1 (stereo not drawn)	-13.3%
COCC(=O)N[C@H]1CO[C@H]2[C@@H]1OC[C@@H]2Nc1nccc(-c2cccc(C#N)c2)n1	11.2µM*
CCn1cnnc1CCNC(=O)CC1C(=O)NCCN1Cc1ccccc1 (stereo not drawn)	30.1%
CN(CC(=O)N1CCNCC(C(=O)O)C1)Cc1ccncc1 (stereo not drawn)	2.7%
O=c1ccc(-c2cc(-c3cccc(N4CCOCC4)c3)cn3cncc23)c[nH]1	7.94µM*
CC(C)c1noc(-c2cn(C3CCN(C(=O)c4ccoc4)C3)nn2)n1 (stereo not drawn)	47.3%
CC(C)(C)C(=O)N[C@H]1CO[C@H]2[C@@H]1OC[C@@H]2Nc1nccc(-c2cccc(C#N)c2)n1	i
COc1ccccc1CC(=O)N1CCCc2ncc(C(=O)NCCOc3ccccc3)cc21	i
O=C(O)CCC(=O)N[C@H]1CCN2C(=O)c3cc(-c4ccc(F)cc4F)ccc3NC(=O)[C@H]12	17.1%
CN1CCc2c([nH]c3ccccc23)C12CCN(S(=O)(=O)c1cccnc1)CC2	4.47µM*
COCCOC1CN(C2CCN(Cc3ccc(F)c(F)c3)CC2)C12CCCCC2 (stereo not drawn)	2.51µM*
O=C(N1C[C@@H](CO)[C@H](c2nc(C3CC3)no2)C1)C1(c2ccccc2)CC1	23.1%
O=C(NCCc1ccccc1)N1CCCC(c2nc(C3CCOCC3)no2)C1 (stereo not drawn)	2.2%
COc1ccc(CN2C[C@@H]3[C@H](C2)N(CC2CCOCC2)C(=O)C(C)(C)[S+]3(=O)[O-])cc1O	16.9%
CSc1ccc(-c2nc(CN3CCOC(CCO)C3)c(C)o2)cc1 (stereo not drawn)	-10.0%
COc1ccc(C(=O)Nc2c(C(=O)c3ccc(F)cc3)oc3ccccc23)cc1	55.5%
CCc1noc([C@@H]2CC(F)(F)CN2C(=O)c2cc(C)no2)n1	19.2%
CC(C)[C@H]1CN(CCC(=O)O)C[C@@H]1NC(=O)CCC1CCCC1	-8.6%
O=C1NC2(CCN(C(=O)c3ccc(C(F)(F)F)cc3)CC2)COc2ccccc21	1.12µM*
CC(C)c1nnc(C2CN(C(=O)c3nccc4ccccc34)CC23CCOCC3)o1 (stereo not drawn)	i
COc1ccc(C2=NOC3(CCCN([S+](=O)([O-])c4cccs4)C3)C2)cc1 (stereo not drawn)	-7.6%
Cc1cccc(Cn2c(CNC(=O)c3ccccc3)nc3ccccc32)c1	-5.3%
SMILES	Pf Dd2 growth
CCn1ncnc1C1CC(=O)Nc2cc(OC)c(NS(C)(=O)=O)cc21 (stereo not drawn)	-3.9%
CCN1c2cc(C(=O)Nc3cccc(F)c3)ccc2C(=O)N2CCCCC21 (stereo not drawn)	-5.3%
CC(C)(Oc1nn(CC2CCOCC2)c2ccccc12)C(=O)NCCc1ccccc1	-9.2%[44.1 µM]
O=C(Nc1ccc2c(c1)OCCO2)C1CN(S(=O)(=O)C2CC2)CC12CCCCC2 (stereo not drawn)	3.16µM*
COc1ccc(NC(=O)c2c(OC)cc(=O)n3c2CCCC3)cc1	-22.1%
COC[C@H]1C[C@@H](NCC(C)C)[C@H](O)[C@@H]1O	13.2%[44.1 µM]
CCC(CC)C(=O)Nc1ccc([C@H]2OCC(=O)N(C)[C@@H]2CO)cc1	0.4%[44.1 µM]
Cc1cc(S(=O)(=O)N2CCCC(CCC(=O)N3CCOCC3)C2)n(C)n1 (stereo not drawn)	0.1%
CCOC(=O)N1CCN(Cc2nc3cc(NC(=O)c4ccccc4OC)ccc3n2C(C)C)CC1	-1.5%
COCc1nc(-c2ccc(OC3CN(C(=O)c4cc(C)n(C)n4)C3)cc2)no1	7.94µM*
O=S(=O)(c1ccccc1)c1nc(-c2ccc(F)cc2)oc1NCc1ccccc1	-9.8%
CC(=O)NC1CC2(CCN(C(=O)Cc3c(C)noc3C)CC2)Oc2ccccc21 (stereo not drawn)	9.3%
O=C(O)CCCNc1cc(N2CCN(C3CCCCC3)CC2)c2noc3c2c1C(=O)c1ccccc1-3	11.2µM*
O=C(Cc1cccs1)N1CCC(Oc2ncccc2C(=O)N2CCCCC2)C1 (stereo not drawn)	i
CC(C)n1ccnc1C1CCCN(Cc2cscn2)C1 (stereo not drawn)	12.4%
Cc1ncccc1C(=O)N1CC(Oc2ccccc2-c2nc(-c3ccccc3)no2)C1	11.2µM*
COc1ccccc1N1CCN(CC(O)COc2cc(C)cc(C)c2)CC1 (stereo not drawn)	41.7%
Cc1ccc(NC(=O)c2nc(S(=O)(=O)Cc3ccc(F)cc3)ncc2Cl)cc1C	42.9%[5.79 µM]
CCOCCOC1CCN(C(=O)c2sccc2C)CC1	22.8%
CCC(=O)Nc1cc(C(=O)NCC(C)C)c2ccc(C)nc2c1	-6.3%
CS(=O)(=O)N1C[C@@H]2C[C@H]1C(=O)N(Cc1ccc(OC(F)(F)F)cc1)c1ccccc1O2	-21.0%
Cc1nn(-c2ccc(C(F)(F)F)cc2)c(C)c1[C@@H]1C=C[C@@H](NC(=O)CC(C)(C)CC(=O)O)C1	i
Cc1ccc(CCNC(=O)CN(c2ccc(C)cc2)S(=O)(=O)c2c(C)noc2C)cc1	11.5%
CCn1ccc(C(=O)N2CCC3(CCC3NC(=O)COC)CC2)n1 (stereo not drawn)	9.9%
O=C(c1ccccc1Cl)N1CCC(N2CCCCCC2=O)CC1	i
SMILES	Pf Dd2 growth
Cc1cccc(C2N3CC4(C(C)C)CN2CC(C(C)C)(C3)C4=O)c1 (stereo not drawn)	-19.1%
Cc1ccc(-n2ncc(C(=O)N3CCN(c4ccccn4)CC3)c2C2CCN(C(=O)OC(C)(C)C)CC2)cc1	18.1%
FC(F)Oc1ccccc1CN1CCCC(Nc2ccccc2)C1 (stereo not drawn)	i
COc1ccc(NC(=O)c2c(NC(=O)C(F)(F)F)sc3c2CCCCC3)cc1	3.16µM*
CCCNC(=O)NCCc1ncc(C)n1C(C)C	-4.3%
Cc1ccc(-c2nnc(Nc3ccc(C(=O)N(C)C)cc3)c3ccccc23)cc1S(=O)(=O)N(C)C	11.2µM*
O=C(Nc1sc2c(c1C(=O)N1CCCCC1)CCCC2)c1ccccc1Cl	-12.3%
COc1ccc(N2CC(C(=O)NCCc3ccc(Cl)cc3)NC2=O)cc1 (stereo not drawn)	-21.1%
COc1ccc(-c2cc(C(C)=O)c(C)n2CCC(=O)NCc2ccccc2OC)cc1	-12.5%
Cc1ccsc1C(=O)N1CCc2nnc([C@@H]3C[C@@H](O)CN3C(C)C)n2CC1	-22.1%
O=C1c2ccccc2-c2onc3c(NCCO)cc(NC4CCCCC4)c1c23	8.91µM*
Cc1ccccc1-c1nc2cc3c(cc2cc1CN1CCC[C@H]1CO)OCO3	-13.6%
O=C(Nc1cccc(C(F)(F)F)c1)c1cc2ccc3cccnc3c2[nH]1	29.8%
COc1ccc(C(Nc2ccccn2)c2ccc3ccc(C)nc3c2O)cc1C (stereo not drawn)	21.1%
CCOc1ccccc1C1NC(=O)N(CC(=O)Nc2ccc(F)c(Cl)c2)C2=C1C(=O)OC2 (stereo not drawn)	-10.3%
CCCN(CC1CCOC1)C(=O)c1c(F)cccc1Cl (stereo not drawn)	i[5.79 µM]
CNCC(=O)N1CCCC(N2CCN(c3ccc(OC)cc3)CC2)C1 (stereo not drawn)	0.3%
O=C(Cn1cc(SCc2ccccc2Cl)c2ccccc21)N1CCCCCC1	-21.1%
Cc1ccc(C(=O)/C=C/c2cn(CC(O)CN3CCCCCC3)c3ccccc23)cc1 (stereo not drawn)	12.6µM*
O=C(Nc1cccc(-c2ccc(N3CCOCC3)nn2)c1)Nc1ccc2c(c1)CCC2	i
CN(Cc1cccc(C(F)(F)F)c1)[S+](=O)([O-])c1cccc(C(F)(F)F)c1	i
NCCc1ccc(CN2C[C@@H]3CC[C@H](C2)N(Cc2ccccc2)C3)cc1	11.2µM*
CCCNC(=O)N1CC(Oc2ccccc2-c2nc(CCOC)no2)C1	-16.2%
